Details in all cases: mRNA level, 48 h; actives raise or lower the signal
Read-out in assay [1]: JUN Transcription Factor, JUN (gene 3725)
Description: LTEA_HepaRG_JUN: Life Technologies and Expression Analysis (LTEA) Assay for JUN Transcription Factor using HepaRG (AID 2283513). The method in brief: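 HepaRG cells, 48 h post-plating, exposed 48 h in serum-free induction medium to 8-point half-log series (top 100 uM, 0.5% DMSO), duplicate; mRNA by qRT-PCR (TaqMan, Fluidigm), normalized to ACTB/GAPDH/POLR2A; bidirectional fit vs DMSO.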

Read-out in assay [2]: Lipase C (LIPC), LIPC (gene 3990)
Kind of assay: LTEA_HepaRG_LIPC: Life Technologies and Expression Analysis (LTEA) Assay for Lipase C (LIPC) using HepaRG (AID 2283514). The method in brief:
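HepaRG cells, 48 h after plating, treated in duplicate for 48 h in serum-free induction medium over 8 half-log concentrations from 100 uM, 0.5% DMSO. LIPC mRNA by TaqMan qRT-PCR normalized to ACTB/GAPDH/POLR2A; bidirectional fit versus DMSO.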

Read-out in assay [3]: Lipoprotein lipase (LPL), LPL (gene 4023)
Description: LTEA_HepaRG_LPL: Life Technologies and Expression Analysis (LTEA) Assay for Lipoprotein lipase (LPL) using HepaRG (AID 2283515). The method in brief: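 Differentiated HepaRG cells, plated 48 h, then exposed 48 h in serum-free induction medium to 8 concentrations (top 100 uM, half-log steps) in 0.5% DMSO, duplicate. LPL mRNA measured by qRT-PCR, normalized to ACTB, GAPDH and POLR2A.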

Read-out in assay [4]: MicroRNA 122 (MIR122), gene 406906
Kind of assay: LTEA_HepaRG_MIR122: Life Technologies and Expression Analysis (LTEA) Assay for MicroRNA 122 (MIR122) using HepaRG (AID 2283516). Also: the transcript read is the microRNA miR-122. The method, boiled down: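 Differentiated human HepaRG cells in serum-free induction medium exposed 48 h to 8 half-log concentrations from 100 uM in 0.5% DMSO, duplicate. MIR122 quantified by Fluidigm TaqMan qRT-PCR, normalised to ACTB, GAPDH, POLR2A; fold change fitted bidirectionally versus DMSO.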

Read-out in assay [5]: matrix metalloproteinase-10 (MMP10), MMP10 (gene 4319)
Kind of assay: LTEA_HepaRG_MMP10: Life Technologies and Expression Analysis (LTEA) Assay for matrix metalloproteinase-10 (MMP10) using HepaRG (AID 2283517). The method in brief: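 Differentiated HepaRG cells in serum-free induction medium exposed 48 h in duplicate to 8-point half-log series up to 100 uM in 0.5% DMSO. mRNA quantified by qRT-PCR, normalised to ACTB, GAPDH, POLR2A; bidirectional fit versus DMSO.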

Read-out in assay [6]: MYC, MYC (gene 4609)
Kind of assay: LTEA_HepaRG_MYC: Life Technologies and Expression Analysis (LTEA) Assay for MYC using HepaRG (AID 2283518). The method, boiled down:
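MYC transcript changes, up or down relative to 0.5% DMSO, from TaqMan qRT-PCR normalized to three housekeeping genes. Human HepaRG cultures received chemicals for 48 h at eight half-log concentrations up to 100 uM, in duplicate.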

Read-out in assay [7]: matrix metalloproteinase-3 (MMP3), MMP3 (gene 4314)
Kind of assay: LTEA_HepaRG_MMP3: Life Technologies and Expression Analysis (LTEA) Assay for matrix metalloproteinase-3 (MMP3) using HepaRG (AID 2283519). The method, boiled down:
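HepaRG cells (~100,000/well) in serum-free induction medium were dosed in duplicate for 48 h with an 8-point half-log series from 100 uM, 0.5% DMSO. MMP3 mRNA was quantified by Fluidigm TaqMan qRT-PCR, normalized to three housekeeping genes.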

Read-out in assay [8]: Paternally Expressed 10 (PEG10), PEG10 (gene 23089)
Description: LTEA_HepaRG_PEG10: Life Technologies and Expression Analysis (LTEA) Assay for Paternally Expressed 10 (PEG10) using HepaRG (AID 2283520). The method, boiled down:
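Differentiated HepaRG cells exposed 48 h in serum-free induction medium to eight half-log concentrations topping at 100 uM, 0.5% DMSO, in duplicate. PEG10 mRNA quantified by TaqMan qRT-PCR, normalized to ACTB, GAPDH and POLR2A; bidirectional fit versus DMSO.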

Read-out in assay [9]: Nuclear factor NF-kappa-B p105 subunit (Homo sapiens) (UniProt P19838)
Description: LTEA_HepaRG_NFKB1: Life Technologies and Expression Analysis (LTEA) Assay for Nuclear Factor Kappa B Subunit 1 (NFKB1) using HepaRG (AID 2283521). The method, boiled down:
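Human HepaRG cells receive eight half-log concentrations, highest 100 uM, for 48 h. NFKB1 expression is then quantified by qRT-PCR and analysed for up- or down-regulation relative to 0.5% DMSO vehicle.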

Read-out in assay [10]: Protein phosphatase 2A (PPP2R4), PTPA (gene 5524)
Description: LTEA_HepaRG_PPP2R4: Life Technologies and Expression Analysis (LTEA) Assay for Protein phosphatase 2A (PPP2R4) using HepaRG (AID 2283522). The method in brief:
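Differentiated human HepaRG cells in serum-free induction medium were exposed 48 h to 8 concentrations (top 100 µM, half-log steps, duplicate) in 0.5% DMSO. PPP2R4 mRNA was measured by TaqMan qRT-PCR, normalised to ACTB, GAPDH and POLR2A, and fitted bidirectionally versus DMSO.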

Read-out in assay [11]: Phosphatase and tensin (PTEN), PTEN (gene 5728)
Kind of assay: LTEA_HepaRG_PTEN: Life Technologies and Expression Analysis (LTEA) Assay for Phosphatase and tensin (PTEN) using HepaRG (AID 2283523). The method in brief: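 HepaRG cells, 48 h after plating, exposed in duplicate for 48 h in serum-free induction medium to 8 half-log concentrations up to 100 uM (0.5% DMSO). PTEN mRNA by qRT-PCR, normalized to ACTB, GAPDH, POLR2A; bidirectional fit versus DMSO.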

Read-out in assay [12]: solute carrier (SLC22A1), SLC22A1 (gene 6580)
Description: LTEA_HepaRG_SLC22A1: Life Technologies and Expression Analysis (LTEA) Assay for solute carrier (SLC22A1) using HepaRG (AID 2283524). The method, boiled down:
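Differentiated human HepaRG cells in serum-free induction medium, exposed 48 h in duplicate to 8-point half-log series from 100 µM top in 0.5% DMSO. SLC22A1 mRNA by TaqMan qRT-PCR normalized to ACTB, GAPDH, POLR2A; bidirectional fit versus DMSO.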

Read-out in assay [13]: Pyruvate Dehydrogenase Kinase 4 (PDK4), PDK4 (gene 5166)
Description: LTEA_HepaRG_PDK4: Life Technologies and Expression Analysis (LTEA) Assay for Pyruvate Dehydrogenase Kinase 4 (PDK4) using HepaRG (AID 2283525). The method, boiled down:
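HepaRG cells plated 48 h, then switched to serum-free induction medium and exposed in duplicate for 48 h to 8 half-log concentrations from 100 uM in 0.5% DMSO. PDK4 mRNA measured by qRT-PCR, normalized to ACTB, GAPDH and POLR2A; bidirectional fit versus DMSO.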

Read-out in assay [14]: NAD(P)H dehydrogenase [quinone] 1 (NQO1), NQO1 (gene 1728)
Description: LTEA_HepaRG_NQO1: Life Technologies and Expression Analysis (LTEA) Assay for NAD(P)H dehydrogenase [quinone] 1 (NQO1) using HepaRG (AID 2283526). The method in brief:
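Differentiated human HepaRG cells in serum-free induction medium, dosed in duplicate for 48 h at 8 half-log concentrations up to 100 uM in 0.5% DMSO. NQO1 mRNA by qRT-PCR normalized to ACTB, GAPDH, POLR2A; bidirectional fit versus DMSO baseline.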

Read-out in assay [15]: Nuclear factor erythroid 2-related factor 2 (Homo sapiens) (UniProt Q16236)
Kind of assay: LTEA_HepaRG_NFE2L2: Life Technologies and Expression Analysis (LTEA) Assay for Nuclear factor erythroid 2-related factor 2 (NFE2L2) Transcription Factor using HepaRG (AID 2283527). The method, boiled down:
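Differentiated human HepaRG cells, serum-free induction medium, exposed 48 h in duplicate to eight half-log concentrations up to 100 uM in 0.5% DMSO. NFE2L2 mRNA by Fluidigm TaqMan qRT-PCR, normalised to ACTB, GAPDH, POLR2A; bidirectional change versus DMSO.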

Read-out in assay [16]: succinate dehydrogenase complex iron sulfur subunit B (SDHB), SDHB (gene 6390)
Description: LTEA_HepaRG_SDHB: Life Technologies and Expression Analysis (LTEA) Assay for succinate dehydrogenase complex iron sulfur subunit B (SDHB) using HepaRG (AID 2283528). The method in brief: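 A human HepaRG culture in serum-free induction medium received test chemicals for 48 h over an eight-point range capped at 100 uM. SDHB expression change was quantified by qRT-PCR.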

Read-out in assay [17]: Signal transducer and activator of transcription 3 (Homo sapiens) (UniProt P40763)
Kind of assay: LTEA_HepaRG_STAT3: Life Technologies and Expression Analysis (LTEA) Assay for Signal transducer and activator of transcription (STAT3) using HepaRG (AID 2283529). The method, boiled down: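 Differentiated HepaRG cells, serum-free induction medium, dosed 48 h in duplicate, 8 half-log concentrations from 100 uM in 0.5% DMSO. STAT3 mRNA by qRT-PCR, normalised to ACTB, GAPDH, POLR2A; bidirectional fit versus DMSO.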

Read-out in assay [18]: solute carrier (SLCO1B1), SLCO1B1 (gene 10599)
Description: LTEA_HepaRG_SLCO1B1: Life Technologies and Expression Analysis (LTEA) Assay for solute carrier (SLCO1B1) using HepaRG (AID 2283530). The method in brief:
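SLCO1B1 transcript levels were quantified by TaqMan qRT-PCR using three housekeeping genes for normalization. This followed 48 h chemical exposure (100 uM top, half-log, 8 points, 0.5% DMSO) of HepaRG liver cells, with gain or loss fitted relative to DMSO.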

Read-out in assay [19]: Transforming Growth Factor (TGFA), TGFA (gene 7039)
Description: LTEA_HepaRG_TGFA: Life Technologies and Expression Analysis (LTEA) Assay for Transforming Growth Factor (TGFA) using HepaRG (AID 2283532). The method, boiled down: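 Differentiated HepaRG cells exposed 48 hours in serum-free induction medium, 0.5% DMSO vehicle, 8-point half-log series from 100 uM, in duplicate. TGFA mRNA by TaqMan qRT-PCR, normalised to ACTB, GAPDH, POLR2A; bidirectional fit versus DMSO.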

Active and inactive are the calls of the source. The calls were made as follows: active = hit-call score of the fitted dose curve at least 0.9, where 1 is the maximum; inactive = score below 0.9.

Sequence of Signal transducer and activator of transcription 3 (Homo sapiens) (P40763 whole entry, looked up): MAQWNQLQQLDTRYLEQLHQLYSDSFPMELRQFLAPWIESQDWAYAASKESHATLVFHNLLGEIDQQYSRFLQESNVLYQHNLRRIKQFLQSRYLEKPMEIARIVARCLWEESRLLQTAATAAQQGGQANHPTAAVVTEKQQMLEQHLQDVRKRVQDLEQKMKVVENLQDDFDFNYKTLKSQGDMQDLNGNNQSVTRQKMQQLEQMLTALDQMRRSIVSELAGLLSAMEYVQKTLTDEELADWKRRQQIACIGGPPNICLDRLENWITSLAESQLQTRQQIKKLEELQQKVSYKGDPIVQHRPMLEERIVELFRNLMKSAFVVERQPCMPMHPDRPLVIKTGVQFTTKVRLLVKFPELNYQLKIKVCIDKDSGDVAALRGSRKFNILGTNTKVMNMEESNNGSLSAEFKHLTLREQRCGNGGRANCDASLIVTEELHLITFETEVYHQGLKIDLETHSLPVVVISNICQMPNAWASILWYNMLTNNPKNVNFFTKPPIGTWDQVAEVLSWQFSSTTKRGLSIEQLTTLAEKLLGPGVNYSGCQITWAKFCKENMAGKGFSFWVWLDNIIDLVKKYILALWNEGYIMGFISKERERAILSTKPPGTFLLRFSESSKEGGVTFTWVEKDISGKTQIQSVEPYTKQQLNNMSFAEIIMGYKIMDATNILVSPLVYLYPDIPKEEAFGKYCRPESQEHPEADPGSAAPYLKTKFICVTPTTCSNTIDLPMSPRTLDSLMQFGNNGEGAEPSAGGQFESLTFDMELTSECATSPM
Sequence of Nuclear factor NF-kappa-B p105 subunit (Homo sapiens) (P19838 whole entry, looked up): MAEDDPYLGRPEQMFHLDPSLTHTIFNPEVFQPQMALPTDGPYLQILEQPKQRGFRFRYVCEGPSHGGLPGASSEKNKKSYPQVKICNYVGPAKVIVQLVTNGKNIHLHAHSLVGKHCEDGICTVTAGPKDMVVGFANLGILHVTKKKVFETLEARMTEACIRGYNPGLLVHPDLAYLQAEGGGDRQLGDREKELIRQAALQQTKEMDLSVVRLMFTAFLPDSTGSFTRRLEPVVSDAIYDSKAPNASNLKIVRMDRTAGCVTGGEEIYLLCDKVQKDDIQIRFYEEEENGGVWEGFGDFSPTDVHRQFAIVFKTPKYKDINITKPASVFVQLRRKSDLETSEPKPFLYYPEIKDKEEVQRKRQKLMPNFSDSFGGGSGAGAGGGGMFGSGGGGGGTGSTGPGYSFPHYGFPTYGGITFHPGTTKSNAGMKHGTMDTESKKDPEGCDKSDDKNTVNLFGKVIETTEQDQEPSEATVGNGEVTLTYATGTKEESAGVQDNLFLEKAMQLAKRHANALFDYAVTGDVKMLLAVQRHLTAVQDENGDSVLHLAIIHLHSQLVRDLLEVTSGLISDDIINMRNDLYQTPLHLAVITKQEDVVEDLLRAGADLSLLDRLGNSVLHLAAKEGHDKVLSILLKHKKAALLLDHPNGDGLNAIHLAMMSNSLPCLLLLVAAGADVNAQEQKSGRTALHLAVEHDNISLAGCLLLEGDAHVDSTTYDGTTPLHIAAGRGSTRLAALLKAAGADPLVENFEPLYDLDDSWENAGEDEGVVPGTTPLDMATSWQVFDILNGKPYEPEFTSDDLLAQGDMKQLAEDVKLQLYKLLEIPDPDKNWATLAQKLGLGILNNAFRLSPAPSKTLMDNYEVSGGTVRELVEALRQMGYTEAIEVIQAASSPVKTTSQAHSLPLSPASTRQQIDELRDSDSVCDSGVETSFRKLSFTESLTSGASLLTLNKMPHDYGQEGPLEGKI
Sequence of Nuclear factor erythroid 2-related factor 2 (Homo sapiens) (Q16236 whole entry, looked up): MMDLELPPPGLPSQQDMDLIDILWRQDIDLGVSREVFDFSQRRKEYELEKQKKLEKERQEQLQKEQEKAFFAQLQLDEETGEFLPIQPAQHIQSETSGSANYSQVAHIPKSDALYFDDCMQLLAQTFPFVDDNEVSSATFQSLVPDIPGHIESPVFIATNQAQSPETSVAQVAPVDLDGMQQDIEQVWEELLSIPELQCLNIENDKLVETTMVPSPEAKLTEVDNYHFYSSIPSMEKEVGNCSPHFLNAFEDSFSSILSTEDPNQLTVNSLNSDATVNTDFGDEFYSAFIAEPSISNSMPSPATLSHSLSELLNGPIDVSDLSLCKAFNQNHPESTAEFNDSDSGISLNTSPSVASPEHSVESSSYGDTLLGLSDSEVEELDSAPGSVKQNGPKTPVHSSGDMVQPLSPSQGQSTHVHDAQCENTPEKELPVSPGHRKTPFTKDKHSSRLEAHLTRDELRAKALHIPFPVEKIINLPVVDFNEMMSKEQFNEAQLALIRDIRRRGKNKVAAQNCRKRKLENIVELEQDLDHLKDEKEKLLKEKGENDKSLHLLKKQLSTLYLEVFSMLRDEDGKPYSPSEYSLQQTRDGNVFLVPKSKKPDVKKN

For the compound `CCc1cc(SCc2sc(-c3ccc(C(F)(F)F)cc3)nc2CN2CCN(c3ccc(OC)cc3)CC2)ccc1OCC(=O)O`, the AC50 in assay [1] is 88.8 µM (active); in [2] it was 7.95 µM (active); in assay [3], 27.9 µM (active); in [4], 93.4 µM (active); in [5] it was 7.31 µM (active); in assay [6] it was 7.43 µM (active). In addition, the AC50 in assay [8] was 93.6 µM (active); in [9], 91 µM (active); in assay [10], 22.4 µM (active); in [11], 24.6 µM (active); in [12], 8.47 µM (active); in [13] it was 92.2 µM (active). For the same compound, the AC50 in assay [14] was 8.39 µM (active); in assay [15], 91.8 µM (active); in assay [16], 93.7 µM (active); in [17], 93.3 µM (active); in assay [18], 7.63 µM (active); in assay [19], 6.99 µM (active). Moreover, the call in assay [7] was inactive.

Take `CCN(C(=O)c1cc(C)cc(OC[C@H](C)Nc2ccncc2)c1)C(C)C`: the compound was called inactive in assay [1], in assay [6], in assay [7], in assay [8], in assay [9] and in [10]. In addition, the compound was called inactive in [11], in [14], in assay [15], in assay [16], in assay [17] and in [18]. Further, the compound was called inactive in assay [19]. Moreover, the AC50 in [2] was 33.8 µM (active); in assay [3] it was 33.8 µM (active); in assay [4], 33.8 µM (active); in assay [5] it was 33.8 µM (active); in [12] it was 33.8 µM (active); in assay [13] it was 53.7 µM (active).

Regarding `C=CCCCCCCCCC(=O)O`, the compound was classed as inactive in [1], in assay [2], in [3], in assay [4], in [5] and in assay [6]. Moreover, the compound was classed as inactive in [7], in assay [8], in assay [9], in assay [10], in assay [12] and in [13]. Moreover, the compound was called inactive in assay [14], in assay [15], in assay [16], in assay [17], in [18] and in assay [19]. In [11], the AC50 was 0.00821 µM (active).

The values are drawn from PubChem BioAssay (EPA / NIEHS).
